# Measurements as given in PubChem BioAssay (NCATS).
# Several values for one entry are separate records, joined by “and”; a condition that tells them apart may be missing. Identical values can stand only once. Records with an inconclusive call do not appear. Values without a mark were called inactive. Activity calls are given as the source filed them. Calls follow the shape of the dose curve; as a rule, active = well fitted curve in the direction sought with a large enough effect; inconclusive = small, poorly fitted or top-dose-only effect, or another doubt; inactive = no such curve, though single readings can be large; an effect the other way counts as inactive or inconclusive.
# Assays:
# [1] = target: Cellular tumor antigen p53 (Homo sapiens) (UniProt P04637); experiment: Primary qHTS for small molecule compounds that upregulate eGFP-tagged delta133p53alpha (in N-terminal) cells. (AID 2060322); details: NCI-H358 eGFP-delta133p53alpha fluorescence, 24 h; activation: hits give high values; also: nearly all actives have a fitted effect of over 75% in size; also: potency is read from the fitted curve at half-maximal effect;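 as to activation: series mostly up to about 56 µM; 0% = DMSO vehicle and 100% = reference activator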
# Procedure, shortened: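 NCI-H358 cells pre-induced 24 h with 10 ng/ml doxycycline to express N-terminal eGFP-delta133p53alpha, then dosed 24 h at 37C without doxycycline; fixed, Hoechst-stained, GFP intensity by laser scanning cytometry, normalized to DMSO (0%) and 57.5 uM 5-azacytidine (100%).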
# [2] = target: Aldehyde dehydrogenase, mitochondrial (Homo sapiens) (UniProt P05091); experiment: qHTS for Inhibitors of the Aldehyde Dehydrogenase Family (ALDH2) Primary screen (AID 2061308);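 also: plate controls were vehicle for no effect and reference inhibitor for full effect; nearly all actives have a fitted effect of over 55% in size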
# [3] = qHTS for Inhibitors of the Aldehyde Dehydrogenase Family (ALDH1A2, ALDH1A3, ALDH2, ALDH3A1) (AID 2061307); also: nearly all actives have a fitted effect of over 50% in size; as to Potency: test system not described further here; potency is read from the fitted curve at half-maximal effect
# [4] = target: Retinaldehyde dehydrogenase 3 (Homo sapiens) (UniProt P47895); experiment: qHTS for Inhibitors of the Aldehyde Dehydrogenase Family (ALDH1A3) Confirmatory screens (AID 2061311); also: nearly all actives have a fitted effect of over 60% in size; also: potency is read from the fitted curve at half-maximal effect
# [5] = target: Retinal dehydrogenase 2 (Homo sapiens) (UniProt O94788); experiment: qHTS for Inhibitors of the Aldehyde Dehydrogenase Family (ALDH1A2) Confirmation screens (AID 2061314); also: nearly all actives have a fitted effect of over 65% in size; also: potency is read from the fitted curve at half-maximal effect
# [6] = target: Retinaldehyde dehydrogenase 3 (Homo sapiens) (UniProt P47895); experiment: qHTS for Inhibitors of the Aldehyde Dehydrogenase Family (ALDH1A3) Primary screen (AID 2061315); also: potency is read from the fitted curve at half-maximal effect
# [7] = target: Aldehyde dehydrogenase 1A1 (Homo sapiens) (UniProt P00352); experiment: qHTS for Inhibitors of the Aldehyde Dehydrogenase Family (ALDH1A1) Confirmatory screens (AID 2061316); also: nearly all actives have a fitted effect of over 65% in size; also: potency is read from the fitted curve at half-maximal effect
# [8] = target: Retinaldehyde dehydrogenase 3 (Homo sapiens) (UniProt P47895); experiment: qHTS for Inhibitors of the Aldehyde Dehydrogenase Family (ALDH1A3) Validation screen (AID 2061312); also: potency is read from the fitted curve at half-maximal effect; nearly all actives have a fitted effect of over 45% in size
# [9] = BET inhibitor-based combinations targeting novel dependencies in MECOM-rearranged (r) AML: OCI-AML3 cell line (AID 2202232); details: Potency: OCI-AML3 viability;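 also: series mostly up to about 46 µM; plate controls were DMSO vehicle wells for no effect and wells without cells for full effect; nearly all actives have a fitted effect of over 35% in size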
# Procedure, shortened: (§1)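 Each compound was tested at eleven concentrations on cells seeded at 500/well. After two days' incubation, ATP-based luminescence reported viability; responses relative to DMSO and blank wells yielded AUC and cell-line-centred Z-AUC.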
# [10] = BET inhibitor-based combinations targeting novel dependencies in MECOM-rearranged (r) AML: MV-4-11 cell line (AID 2202233);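 also: plate controls were DMSO for no effect and blank wells for full effect; nearly all actives have a fitted effect of over 45% in size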
# Procedure, shortened: (§2)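 First, 500 cells per well were seeded; next, drugs were pinned as 11-point doses; then plates sat 48 hr in the incubator; finally CellTiter-Glo was added and luminescence read, with AUC and Z-AUC computed.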
# [11] = BET inhibitor-based combinations targeting novel dependencies in MECOM-rearranged (r) AML: UCSD-AML1 cell line (AID 2202235);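 also: series mostly up to about 46 µM; plate controls were DMSO vehicle wells for no effect and blank wells for full effect; nearly all actives have a fitted effect of over 40% in size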
# Procedure, shortened: as §2
# [12] = BET inhibitor-based combinations targeting novel dependencies in MECOM-rearranged (r) AML: AML-191 cell line (AID 2202236;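 also: plate controls were vehicle wells for no effect and wells without cells for full effect; nearly all actives have a fitted effect of over 35% in size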)
# Procedure, shortened: as §1
# Sequence of Cellular tumor antigen p53 (Homo sapiens) (P04637 whole entry, looked up): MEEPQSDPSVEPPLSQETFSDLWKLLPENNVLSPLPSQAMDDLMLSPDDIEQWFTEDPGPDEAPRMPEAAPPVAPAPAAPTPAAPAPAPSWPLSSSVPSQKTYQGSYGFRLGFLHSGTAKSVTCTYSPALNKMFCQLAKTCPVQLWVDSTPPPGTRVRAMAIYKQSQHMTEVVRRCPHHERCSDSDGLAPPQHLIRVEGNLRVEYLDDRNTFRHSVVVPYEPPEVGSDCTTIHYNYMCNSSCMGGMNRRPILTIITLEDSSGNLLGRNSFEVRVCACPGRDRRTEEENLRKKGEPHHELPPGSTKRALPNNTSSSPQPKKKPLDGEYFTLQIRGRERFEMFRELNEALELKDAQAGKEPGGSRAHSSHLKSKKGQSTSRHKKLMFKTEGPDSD
compound,measurement,setting,value
C[C@@H]1O[C@@H](O[C@H]2[C@H](O[C@H]3[C@H](O[C@H]4CC[C@@]5(C)C(CC[C@]6(C)C5CC=C5[C@@H]7CC(C)(C(=O)O)C[C@@H](O)[C@]7(C)CC[C@]56C)[C@@]4(C)CO)O[C@H](C(=O)O)[C@@H](O)[C@@H]3O)O[C@H](CO)[C@H](O)[C@@H]2O)[C@H](O)[C@H](O)[C@H]1O (stereo not given in full),activation,[1],-0.893%
same,Potency,[2],inactive
OC[C@H]1O[C@@H](Oc2ccc(O)c3cccc(O)c23)[C@H](O)[C@@H](O)[C@@H]1O,activation,[1],-13%
same,Potency,[3],7.83 µM (active)
same,Potency,[4],0.985 µM (active)
same,Potency,[5],2.47 µM (active)
same,Potency,[6],1.78 µM (active)
CC(=O)N[C@@H](CC(=O)O)C(=O)N[C@@H](CCC(=O)O)C(=O)N[C@H](C(=O)N[C@@H](CC(=O)O)C(=O)Nc1ccc2c(C)cc(=O)oc2c1)C(C)C,Potency,[1],13.5 µM (active)
same,Potency,[3],inactive
same,Potency,[2],inactive
same,Potency,[6],inactive
CN(C)c1ccc(NC(=O)NS(=O)(=O)c2ccc(Cl)cc2)cc1,activation,[1],-1.67%
same,Potency,[3],6.34 µM (active)
same,Potency,[4],2.83 µM (active)
same,Potency,[5],10.1 µM (active)
same,Potency,[7],7.98 µM (active)
Cn1c(N2CCCCS2(=O)=O)nc(C(=O)NCc2ccc(F)cc2)c(O)c1=O,activation,[1],0.955%
same,Potency,[3],12.7 µM (active)
same,Potency,[6],inactive
same,Potency,[7],inactive
CC(C)c1ccc2c(c1)CCC1[C@](C)(C(=O)O)CCC[C@]21C (stereo not given in full),activation,[1],9.82%
same,Potency,[3],inactive
same,Potency,[4],inactive
same,Potency,[6],inactive
same,Potency,[7],inactive
COc1c2c(c(C)c3c1C(=O)OC3)OC1(C)CC(O)C34OC(OC)(CC(O)C3(C)C1C2)OC4(C)C (stereo not given),activation,[1],-9.92%
same,Potency,[3],inactive
same,Potency,[2],inactive
same,Potency,[6],inactive
CC(NC(=O)CC(=O)O)c1nc2ccccc2c(=O)[nH]1 (stereo not given),activation,[1],-5.36%
same,Potency,[3],inactive
same,Potency,[2],inactive
same,Potency,[7],1.27 µM (active)
COC(CCc1ccc(O)cc1)CC(=O)CCc1ccc(O)cc1 (stereo not given),activation,[1],7.63%
same,Potency,[3],inactive
same,Potency,[6],inactive
same,Potency,[7],inactive
COc1cc2c(cc1NS(=O)(=O)c1ccc(Br)cc1C)n(C)c(=O)n2C,activation,[1],-22.3%
same,Potency,[3],inactive
same,Potency,[8],31.6 µM (active)
same,Potency,[5],20.1 µM (active)
same,Potency,[7],inactive
COC1CC(OC2CCC3(C)C(=CCC4C3CCC3(C)C(C(C)O)CCC43O)C2)OC(C)C1OC1OC(C)C(OC2OC(COC3OC(COC4OC(CO)C(O)C(O)C4O)C(O)C(O)C3O)C(O)C(O)C2O)C(OC)C1O (stereo not given),activation,[1],-23.7%
same,Potency,[2],inactive
O=C(/C=C/c1ccc(O)c(O)c1)O[C@@H]1[C@@H](O)[C@H](OC2CCCCC2O)O[C@H](CO)[C@H]1O (stereo not given in full),activation,[1],2.29%
same,Potency,[3],inactive
same,Potency,[4],5.51 µM (active)
same,Potency,[5],inactive
same,Potency,[6],3.98 µM (active)
CC(NCc1ccc(OCc2cccc(F)c2)cc1)C(N)=O (stereo not given),activation,[1],-7.16%
same,Potency,[2],inactive
COc1cc(/C=C(\C#N)C(=O)c2ccc(O)c(O)c2)cc(I)c1O,activation,[1],0.259%
same,Potency,[3],4 µM (active)
same,Potency,[4],8.96 µM (active)
same,Potency,[5],12.7 µM (active)
COc1cc(/C=N\NC(=O)c2ccc3c(c2)OCO3)ccc1OCc1ccccc1,activation,[1],2.39%
same,Potency,[2],inactive
CC(O)/C=C/C1(O)C2(C)COC1(C)CC(O)C2 (stereo not given),activation,[1],9.82%
same,Potency,[2],inactive
CC1(C(=O)O)CC[C@]2(C(=O)OC3OC(CO)C(O)C(O)C3O)CC[C@]3(C)C(=CCC4[C@@]5(C)CC[C@H](OC6OCC(O)C(O)C6OC6OC(CO)C(O)C(O)C6O)C(C)(C)C5CC[C@]43C)C2C1 (stereo not given in full),activation,[1],-5.34%
same,Potency,[2],inactive
Oc1ccc(O)cc1,activation,[1],17.5% and -0.402%
same,Potency,[3],11.3 µM (active)
same,Potency,[4],4.49 µM (active)
same,Potency,[8],0.794 µM (active)
same,Potency,[7],11.3 µM (active)
Cc1c(C)c(NCC(=O)N(C)C2CCN(Cc3ccc(C(N)=O)cc3)CC2)c(C)c(C)c1N,activation,[1],1.43%
same,Potency,[2],inactive
O=C(NNc1ccccc1)c1ccncc1,activation,[1],-8.33%
same,Potency,[3],inactive
same,Potency,[5],inactive
same,Potency,[7],inactive
same,Potency,[9],inactive
same,Potency,[10],inactive
same,Potency,[11],inactive
same,Potency,[12],inactive
O=C(O)c1cc(-c2c(-c3ccccc3)nn3ccccc23)n[nH]c1=O,activation,[1],-0.333%
same,Potency,[3],inactive
same,Potency,[2],inactive
same,Potency,[6],inactive
